# Measurements published in PubChem BioAssay (NCI).
# About 83,000 compounds went through this panel and 20% of them were active in at least one assay; those are over-represented in the sample as a whole.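 How to read the values: 0–100, growth inhibition (40 = 60% inhibited); 0, no net growth; -100 to 0, cell death (-40 = 40% of starting cells died; -100 = all dead).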 Unmarked numbers belong to inactive results. Calls of active or inactive are those of the source. How the source made its calls: active means growth percent below 10; inactive means the rest.
# System: OVCAR-3 ovarian
# Assay: NCI-60 one-dose screen, 48 h (100 = growth as untreated, 0 = no growth, -100 = all killed)
# Details: 10 µM unless noted
row,SMILES,growth
1,Cn1cnc([N+](=O)[O-])c1N1c2ccncc2Sc2ccncc21,92.7%
2,O=C(Nc1ccccc1F)Nc1ccccc1Cl,102%
3,CCCOC(=O)c1ccc([N+](=O)[O-])o1,123%
4,COc1cc(/C=C/C(=O)c2ccc(Oc3ncnc4ccccc34)cc2)cc(OC)c1OC,35.6%
5,COc1ccc(/C=C2\CS(=O)(=O)C/C(=C\c3ccc(OC)cc3)C2=O)cc1,-66.2% (active)
6,CC(NCCC(c1ccccc1)c1ccccc1)c1ccccc1 (centres undefined),78.4%
7,O=C(/C=C/c1ccco1)c1cccc(Nc2nc(Nc3ccccc3)nc(Nc3ccccc3)n2)c1,61.8%
8,Cc1cc(NCCN(C(C)C)C(C)C)nc(/N=C(\N)Nc2ccc(Cl)c(C(F)(F)F)c2)n1,-73.6% (active)
9,O=S1(=O)N(CCNc2nccc(-c3c(-c4cccc(O)c4)nc4sccn34)n2)CCN1Cc1ccccc1,64.9%
10,Clc1ccc(CN2COc3c(ccc4cccnc34)C2)cc1Cl,-1.22% (active)
11,CCC(C)Nc1ccc(N)cc1 (centres undefined),-42.9% (active)
12,CC1(C)N=C(N)N=C(N)N1c1ccc(OCC(=O)Nc2ccccc2)c(Cl)c1,56.7%
13,COc1ccc2c(c1)C(=O)/C(=C/c1ccc(OCC(=O)c3ccc(Cl)cc3)cc1)O2,83.7%
14,Cc1cccc(NC(=O)CCc2ccc(N3C(N)=NC(N)=NC3(C)C)cc2)c1,65.6%
15,CCn1c(SC)nnc1-c1cc2c([nH]c3ccccc32)c(-c2cccc(O)c2)n1,-7.34% (active)
16,CC(=O)N1N=C2N(Cc3ccccc3)C(=O)c3c(sc4c3CCCC4)N2C1c1cn(-c2ccccc2)nc1-c1ccc(Cl)cc1 (centres undefined),101%
17,COc1ccc2c(c1)C(=O)/C(=C/c1cccc(OCC(=O)c3ccccc3)c1)O2,-84.4% (active)
18,NC(=S)NNC1CCCCC1,110%
19,NC(CSC(c1ccccc1)(c1ccccc1)c1ccc(F)cc1)C(=O)O (centres undefined),-39.5% (active)
20,CC1=C[S+](c2ccccc2)c2cccc3cc4ccccc4c1c23 (centres undefined),-82.9% (active)

row,SMILES,growth
1,Cn1c(I)c(C#C[Si](C)(C)C)c(=O)[nH]c1=O,-54.1% (active)
2,COc1ccc2c(-c3ccc(F)cc3)c(C#N)c(=NC(C)=O)oc2c1,18.2%
3,Nc1ccc(S(=O)(=O)Nc2ccnn2-c2ccccc2)cc1,111%
4,Cc1cn(C2CC(F)C(CO)O2)c(=O)[nH]c1=O (centres undefined),137%
5,CCCN1C(=O)CSC1=Nc1ccc2cc3ccc(N=C4SCC(=O)N4CCC)cc3nc2c1,51%
6,CC(=O)c1cc2c(c(O)c1C)C(=O)C(=O)c1c(O)cccc1-2,-45.6% (active)
7,CC(C)(C)NC(C1=CC(C)(C)c2ccccc2C1=O)c1ccccc1 (centres undefined),-92.5% (active)
8,CC(=O)N1N=C(CCC(=O)c2nc3ccc([N+](=O)[O-])cc3[nH]2)OC1c1ccc(O)cc1 (centres undefined),103%
9,CCC1(C(N)=O)CC2C=CC1CC2 (centres undefined),115%
10,C=C1C(=O)O[C@H]2[C@H]1CC/C(C(=O)Nc1ccc(OC)c(C(N)=O)c1O)=C\CC[C@@]1(C)O[C@@H]21,25.4%
11,Nc1nc2ccc(CNc3ccc(C(=O)NC(CC(=O)O)C(=O)O)cc3)cc2c(=O)[nH]1 (centres undefined),58.2%
12,CCOC(=O)NNc1nncc2ccccc12,121%
13,COc1ccc2c(c1)nnc1c3cccnc3[nH]c21,-51.1% (active)
14,CC1(C)N=C(N)N=C(N)N1c1ccc(F)c(C(F)(F)F)c1,53.9%
15,O=C1CN(CCN2CC(=O)NC(=O)C2)CC(=O)N1,113%
16,COc1ccc(/C(Cl)=N/N=C(\Cl)c2cc(OC)c(OC)c(OC)c2)cc1OC(C)=O,101%
17,CC1(C)N=C(N)N=C(N)N1c1cccc(CCCCc2ccccc2)c1,-16.8% (active)
18,CC(=O)c1ccc2c(c1)C1C=CCC1[C@H](c1cc3c(cc1Br)OCO3)N2 (some centres undefined),8.44% (active)
19,Clc1ccc2c(c1)nnn1c3ncccc3c(Br)c21,70.8%
